Bioassay records from PubChem BioAssay.
A3G deaminase: APOBEC3G DNA deaminase inhibitors, primary screen, biochemical, fluorescence, single-stranded DNA substrate, uHTS; DNA dC->dU-editing enzyme APOBEC-3G (Homo sapiens), Q9HC16; recombinant A3G, ssDNA deamination FAM/TAMRA fluorescence; inhibition, % at 20 µM; hit rate 0.28% among 330,000; AID 493012, 2011;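 active means inhibition of at least 40% at 20 µM, with no more than 30% in the related APOBEC3A deaminase screen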;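 further: plate controls were DMSO wells with A3G for no effect and wells lacking A3G enzyme for full effect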
AHR activator: AHR activators, primary screen, cell-based, luminescence, luciferase reporter, human | Aryl hydrocarbon receptor (Homo sapiens), P35869 | AHR-responsive luciferase reporter cells | activation, % at 5 µM | hit rate 2.5% among 320,000 | AID 2796, 2010; in the data active means activation above about 47%;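 further: 0% = vehicle wells and 100% = reference agonist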
APOBEC3A inh: APOBEC3A ssDNA deaminase inhibitors, primary screen, selectivity assay for APOBEC3G inhibitor project, biochemical, FAM/TAMRA oligo cleavage fluorescence; DNA dC->dU-editing enzyme APOBEC-3A (Homo sapiens), P31941; recombinant A3A, FAM/TAMRA ssDNA deamination fluorescence; inhibition, % at 20 µM; hit rate 0.41% among 330,000;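 active means at least 40% inhibition at 20 µM here, with at most 30% in a related deaminase screen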;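 further: plate controls were A3A with DMSO for no effect and wells lacking A3A enzyme for full effect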
NTR1 agonist: agonists of human NTR1, primary screen, imaging, U2OS cells, beta-arrestin-GFP, high content; activation, % at 20 µM; hit rate 0.17% among 330,000; NTR1-U2OS beta-arrestin-GFP spot imaging, agonist mode; AID 493036, 2011; Neurotensin receptor type 1 (Homo sapiens), P30989;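 active means activation at or above 40% of the spot to cytoplasm intensity ratio, with at least 20 cells analyzed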;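 further: 0% = DMSO without peptide and 100% = 100 nM NTR1 peptide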
Target sequence (P30989 whole entry, looked up): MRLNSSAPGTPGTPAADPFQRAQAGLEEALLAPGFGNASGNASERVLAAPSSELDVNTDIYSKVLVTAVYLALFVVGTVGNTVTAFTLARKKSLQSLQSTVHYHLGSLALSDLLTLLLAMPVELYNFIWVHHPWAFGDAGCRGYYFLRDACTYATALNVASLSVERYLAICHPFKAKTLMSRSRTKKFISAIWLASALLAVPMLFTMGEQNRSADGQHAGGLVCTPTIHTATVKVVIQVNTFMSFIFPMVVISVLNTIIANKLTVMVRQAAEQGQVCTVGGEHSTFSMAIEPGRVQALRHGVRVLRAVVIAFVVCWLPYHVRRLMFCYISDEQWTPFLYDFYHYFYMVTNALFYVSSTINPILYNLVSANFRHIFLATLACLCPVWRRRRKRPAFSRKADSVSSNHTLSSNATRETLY
APOBEC3G confirm: APOBEC3G deaminase inhibitor retest, confirmation, biochemical, fluorescence, single-stranded DNA substrate, single concentration. recombinant A3G ssDNA deaminase, UDG/FAM-TAMRA fluorescence. inhibition, % at 20 µM. hit rate 72% among 890. shares compounds with A3G deaminase;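 active means inhibition reaching a set limit in any replicate at 20 µM, the limit being 80% of the first screen's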
UDG A3G counter: E. coli UDG inhibitors, confirmation, counter-screen for APOBEC3G inhibitor project, biochemical, single concentration, fluorescence, FAM/TAMRA oligo; 710 tested, under 10 active; inhibition, % at 20 µM; shares compounds with A3G deaminase; UDG counterscreen;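 active means compounds giving 40% or more inhibition at 20 µM in any one of the three replicates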;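 further: plate controls were DMSO wells with UDG and oligo for no effect and DMSO wells lacking both for full effect; inhibitors lower the FAM signal released by uracil excision and alkaline cleavage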
Target sequence (P12295 whole entry, looked up): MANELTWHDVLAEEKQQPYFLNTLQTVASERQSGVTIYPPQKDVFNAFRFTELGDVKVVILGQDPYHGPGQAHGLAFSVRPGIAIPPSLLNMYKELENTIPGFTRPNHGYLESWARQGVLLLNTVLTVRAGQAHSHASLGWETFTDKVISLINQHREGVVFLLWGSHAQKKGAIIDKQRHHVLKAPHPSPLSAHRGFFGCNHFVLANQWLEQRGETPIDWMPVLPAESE
Numbers without * were called inactive. The list is not random: actives were taken first. Their share in the collection is about 3.2%.

Screening COC(=O)C1=C(COc2ccccc2)NC(=O)NC1c1ccc(Cl)cc1 (configuration not stated) returned A3G deaminase 48.1*, AHR activator 0.4, APOBEC3A inh -2.0, NTR1 agonist 0.9, APOBEC3G confirm 3.4 and UDG A3G counter -2.0.
S=c1[nH]nc(-c2cccnc2)n1/N=C/c1cccs1 was read as A3G deaminase 40.6*, AHR activator 12.2, APOBEC3A inh -9.6, NTR1 agonist -1.8, APOBEC3G confirm 80.8* and UDG A3G counter -5.2.
For O=C(C1CCN(c2ncnc3c2nc2n3CCCCC2)CC1)N1CCN(c2ccccc2F)CC1 the results were A3G deaminase 45.6*, AHR activator 0.7, APOBEC3A inh 4.3, NTR1 agonist -0.7 and APOBEC3G confirm 0.6.
Screening COc1cc(S(=O)(=O)Nc2cccc(C)c2)ccc1N=Cc1c(C)[nH]n(-c2ccccc2)c1=O returned A3G deaminase 54.6*, AHR activator 7.3, APOBEC3A inh 0.8, NTR1 agonist 1.6 and APOBEC3G confirm -1.9.
Screening Cc1c(/C=N/Nc2ccc(F)cc2)c(O)n(C)c(=O)c1C#N returned A3G deaminase 63.6*, AHR activator 2.7, APOBEC3A inh -1.1, NTR1 agonist -2.6, APOBEC3G confirm -1.0 and UDG A3G counter -3.0.
`N#Cc1c2ccc(O)cc2n2ccccc12` gave A3G deaminase -2.8, AHR activator 1.5, APOBEC3A inh -2.6 and NTR1 agonist 4.1.
`C[C@H](CO)N1C[C@H](C)[C@@H](CN(C)C(=O)NC2CCCCC2)Oc2ccc(NC(=O)Nc3ccccc3)cc2C1=O` gave A3G deaminase -7.1, AHR activator -0.4, APOBEC3A inh -3.5 and NTR1 agonist -0.9.
Screening COc1ccc(-c2cc(C(F)(F)F)nc(NCc3ccco3)n2)cc1OC returned A3G deaminase -2.4, AHR activator 12.2, APOBEC3A inh -2.4 and NTR1 agonist -1.5.
`Cc1ccc(CSc2nnc(-c3ccc4c(c3)OCO4)o2)cc1` gave A3G deaminase -9.3, AHR activator 19.8, APOBEC3A inh -0.2 and NTR1 agonist 1.8.
For CN1CCN(C(=S)C(=O)Nc2ccc(Br)cc2)CC1 the results were A3G deaminase 79.5*, AHR activator -3.5, APOBEC3A inh 5.8, NTR1 agonist -0.5, APOBEC3G confirm 70.4* and UDG A3G counter -2.0.
`CCc1nnc(NC(=O)C2CC(=O)N(CCc3ccc(F)cc3)C2)s1` (configuration not stated) gave A3G deaminase -12.4, AHR activator 1.0, APOBEC3A inh -0.6 and NTR1 agonist 0.0.
For Cc1ccc(C(=O)N2CCC(C(=O)NC3CCCC3)CC2)cc1 the results were A3G deaminase 69.0*, AHR activator 0.9, APOBEC3A inh -0.1, NTR1 agonist -1.0, APOBEC3G confirm -4.6 and UDG A3G counter 1.4.
For COc1ccc(OCc2nnc(SCC(=O)N(C)Cc3ccccc3)n2N)cc1 the results were A3G deaminase 47.2*, AHR activator -1.1, APOBEC3A inh 3.1, NTR1 agonist 2.9, APOBEC3G confirm 41.5* and UDG A3G counter -3.8.
For Fc1cccc(Cl)c1/C=N/n1c(-c2cccnc2)n[nH]c1=S the results were A3G deaminase 46.1*, AHR activator 29.7, APOBEC3A inh -3.2, NTR1 agonist 1.6, APOBEC3G confirm 75.8* and UDG A3G counter -4.7.
Screening COc1cc(C2Nn3c(nnc3-c3ccccc3OC)S2)ccc1O (configuration not stated) returned A3G deaminase 45.0*, AHR activator 28.0, APOBEC3A inh -1.5, NTR1 agonist 0.9, APOBEC3G confirm 81.6* and UDG A3G counter -2.3.
Cc1ccc(NC(=S)N2CCC(NC(=O)c3ccc(F)cc3)CC2)cc1 was read as A3G deaminase -8.4, AHR activator -1.3, APOBEC3A inh -3.3 and NTR1 agonist -1.3.
For CSc1sc(C(=O)NN)c2c1C1(CCC2)SCCS1 the results were A3G deaminase 3.3, AHR activator 31.6, APOBEC3A inh 1.6 and NTR1 agonist 1.3.
Screening Cn1c(/C=C/c2ccccc2)nc2ccccc2c1=O returned A3G deaminase -6.2, AHR activator 23.9, APOBEC3A inh -4.4 and NTR1 agonist 1.9.
`CCc1ccc(-n2c(=O)c3ccccc3n3c(=S)[nH]nc23)cc1` gave A3G deaminase 60.5*, AHR activator 0.4, APOBEC3A inh -5.1, NTR1 agonist -1.2, APOBEC3G confirm 76.3* and UDG A3G counter -2.5.
CCOC(=O)c1nc(C)sc1-c1ccnn1S(=O)(=O)c1cccc(Cl)c1 was read as A3G deaminase -6.2, AHR activator 6.8, APOBEC3A inh -5.2 and NTR1 agonist -0.6.
For COc1cc(/C=C/C(=O)NC(C)CCc2ccccc2)cc(OC)c1OC (configuration not stated) the results were A3G deaminase -2.7, AHR activator 17.7, APOBEC3A inh 0.0 and NTR1 agonist 4.3.
C=C(C)CSc1nc2ncc(Cl)cc2[nH]1 was read as A3G deaminase -1.1, AHR activator 13.9, APOBEC3A inh 1.2 and NTR1 agonist 1.6.
Screening O=C(CN1CCN(Cc2ccccc2)CC1)N/N=C/c1ccc(Br)s1 returned A3G deaminase -1.7, AHR activator 0.1, APOBEC3A inh -3.9 and NTR1 agonist 3.3.
Screening CCOc1ccc(N2CC(C(=O)NC3CCSC3=O)CC2=O)cc1 (configuration not stated) returned A3G deaminase -5.9, AHR activator -2.5, APOBEC3A inh -2.6 and NTR1 agonist -1.0.
`Cc1ccc(CNC(=O)c2cc3ccccc3oc2=O)cc1` gave A3G deaminase -4.5, AHR activator -3.5, APOBEC3A inh 4.2 and NTR1 agonist 0.2.
For Fc1ccc(NC(=S)N/N=C/c2ccc(F)c(F)c2)cc1 the results were A3G deaminase -5.4, AHR activator 15.3, APOBEC3A inh 4.2 and NTR1 agonist 3.2.
`O=S(=O)(c1c(F)cccc1F)N1CCCC2CCCCC21` (configuration not stated) gave A3G deaminase 52.5*, AHR activator 0.2, APOBEC3A inh -1.0, NTR1 agonist 0.0, APOBEC3G confirm 4.3 and UDG A3G counter 5.2.
For Nc1cc(S(=O)(=O)Nc2cc(Cl)ccc2Cl)ccc1N1CCOCC1 the results were A3G deaminase 48.3*, AHR activator 4.5, APOBEC3A inh 1.0, NTR1 agonist 0.8, APOBEC3G confirm 34.1* and UDG A3G counter 5.7.
